Measured values from PubChem BioAssay AID1159580 (chemical genetic matrix, 2015).
Hit rate of the full screen: of about 5,500 compounds, about 2,000 (36%) were called active. Another 18% or so got no clear call; they are omitted. Cut-off read from the data, not from the text of the source: active = normalized growth mostly below about 0.91 (no sharp cut-off); inconclusive = no clear call, values can overlap the other calls; inactive = mostly above about 0.92. The list shows a part of the results.

Test: chemical genetic growth profiling, strain panel (AID 1159580);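 note: tested at 20 µM; growth read once vehicle control cultures reached saturation at 30 °C; 1 = growth at the plate median or of vehicle wells; lower values mean less growth of the strain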
Settings: growth OD

Measured: normalized growth

COc1ccc2cc3[n+](cc2c1OC)CCc1cc2c(cc1-3)OCO2
inactive: S. cerevisiae deletion strains, locus YKL009W, strain mrt4, active compounds read low 0.922 | S. cerevisiae deletion strains, locus YKL068W, active compounds read low 1 | S. cerevisiae deletion strains, locus YKL085W, strain MDH1 (second series), active compounds read low 0.996 | S. cerevisiae deletion strains, locus YKL085W, strain MDH1, active compounds read low 0.996 | S. cerevisiae deletion strains, locus YKL160W, strain elf1, active compounds read low 0.985 | S. cerevisiae deletion strains, locus YKR026C, strain gcn3, active compounds read low 0.994 | S. cerevisiae deletion strains, locus YKR091W, strain srl3, active compounds read low 0.985 | S. cerevisiae deletion strains, locus YLL001W, strain dnm1, active compounds read low 0.99 | S. cerevisiae deletion strains, locus YLL026W, active compounds read low 1.02 | S. cerevisiae deletion strains, locus YLL041C, strain sdh2, active compounds read low 0.989 | S. cerevisiae deletion strains, locus YLR027C, strain aat2, active compounds read low 0.972 | S. cerevisiae deletion strains, locus YLR039C, strain RIC1, active compounds read low 0.904 | S. cerevisiae deletion strains, locus YLR221C, strain rsa3, active compounds read low 1 | S. cerevisiae deletion strains, locus YLR258W, strain gsy2, active compounds read low 0.99 | S. cerevisiae deletion strains, locus YLR262C, strain YPT6 (second series), active compounds read low 1.04 | S. cerevisiae deletion strains, locus YLR262C, strain YPT6, active compounds read low 0.82 | S. cerevisiae deletion strains, locus YLR320W, strain mms22, active compounds read low 0.993 | S. cerevisiae deletion strains, locus YLR342W, strain FKS1, active compounds read low 0.979 | S. cerevisiae deletion strains, locus YLR357W, strain rsc2, active compounds read low 0.948 | S. cerevisiae deletion strains, locus YLR370C, strain arc18, active compounds read low 0.99 | S. cerevisiae deletion strains, locus YLR384C, strain iki3, active compounds read low 0.975 | S. cerevisiae deletion strains, locus YML120C, strain ndi1, active compounds read low 0.996 | S. cerevisiae deletion strains, locus YMR058W, strain fet3, active compounds read low 0.985 | S. cerevisiae deletion strains, locus YMR078C, strain ctf18, active compounds read low 0.912 | S. cerevisiae deletion strains, locus YMR125W, strain sto1, active compounds read low 0.981 | S. cerevisiae deletion strains, locus YMR129W, active compounds read low 0.991 | S. cerevisiae deletion strains, locus YMR205C, strain PFK2, active compounds read low 0.967 | S. cerevisiae deletion strains, locus YMR231W, strain pep5, active compounds read low 0.995 | S. cerevisiae deletion strains, locus YMR307W, strain GAS1, active compounds read low 0.986 | S. cerevisiae deletion strains, locus YNL071W, strain lat1, active compounds read low 0.991 | S. cerevisiae deletion strains, locus YNL183C, strain NPR1, active compounds read low 0.855 | S. cerevisiae deletion strains, locus YNL209W, strain ssb2, active compounds read low 0.98 | S. cerevisiae deletion strains, locus YNL248C, strain rpa49, active compounds read low 0.975 | S. cerevisiae deletion strains, locus YNL250W, strain rad50, active compounds read low 0.995 | S. cerevisiae deletion strains, locus YNL271C, strain bni1, active compounds read low 0.963 | S. cerevisiae deletion strains, locus YNL298W, strain CLA4, active compounds read low 0.971 | S. cerevisiae deletion strains, locus YNL322C, strain KRE1 (second series), active compounds read low 0.987 | S. cerevisiae deletion strains, locus YNR049C, strain mso1, active compounds read low 0.998 | S. cerevisiae deletion strains, locus YOR001W, strain rrp6, active compounds read low 0.973 | S. cerevisiae deletion strains, locus YOR070C, strain gyp1, active compounds read low 0.984 | S. cerevisiae deletion strains, locus YOR080W, strain dia2, active compounds read low 0.992 | S. cerevisiae deletion strains, locus YOR083W, strain WHI5, active compounds read low 0.994 | S. cerevisiae deletion strains, locus YOR106W, strain vam3, active compounds read low 1.02 | S. cerevisiae deletion strains, locus YOR265W, strain rbl2, active compounds read low 0.984 | S. cerevisiae deletion strains, locus YOR270C, strain vph1, active compounds read low 0.976 | S. cerevisiae deletion strains, locus YOR290C, strain snf2, active compounds read low 0.96 | S. cerevisiae deletion strains, locus YPL051W, strain arl3, active compounds read low 0.994 | S. cerevisiae deletion strains, locus YPL078C, strain atp4, active compounds read low 0.991 | S. cerevisiae deletion strains, locus YPL106C, strain sse1, active compounds read low 0.964 | S. cerevisiae deletion strains, locus YPL240C, strain hsp82, active compounds read low 1.01 | S. cerevisiae deletion strains, locus YPR141C, strain kar3, active compounds read low 1.01 | S. cerevisiae deletion strains, locus YPR163C, strain tif3, active compounds read low 0.984
active: S. cerevisiae deletion strains, locus YJR075W, strain HOC1, active compounds read low 0.394 | S. cerevisiae deletion strains, locus YKL190W, strain CNB1, active compounds read low 0.293 | S. cerevisiae deletion strains, locus YKR001C, strain vps1, active compounds read low 0.338 | S. cerevisiae deletion strains, locus YLR058C, strain SHM2, active compounds read low 0.409 | S. cerevisiae deletion strains, locus YLR102C, strain apc9, active compounds read low 0.702 | S. cerevisiae deletion strains, locus YLR113W, strain HOG1, active compounds read low 0.83 | S. cerevisiae deletion strains, locus YLR268W, strain sec22, active compounds read low 0.409 | S. cerevisiae deletion strains, locus YLR330W, strain CHS5, active compounds read low 0.711 | S. cerevisiae deletion strains, locus YLR342W, strain FKS1 (second series), active compounds read low 0.373 | S. cerevisiae deletion strains, locus YLR371W, strain rom2, active compounds read low 0.8 | S. cerevisiae deletion strains, locus YLR418C, strain cdc73, active compounds read low 0.478 | S. cerevisiae deletion strains, locus YML016C, strain PPZ1, active compounds read low 0.413 | S. cerevisiae deletion strains, locus YML032C, strain rad52, active compounds read low 0.459 | S. cerevisiae deletion strains, locus YML124C, strain tub3, active compounds read low 0.652 | S. cerevisiae deletion strains, locus YMR223W, strain ubp8, active compounds read low 0.393 | S. cerevisiae deletion strains, locus YMR263W, strain SAP30, active compounds read low 0.55 | S. cerevisiae deletion strains, locus YNL067W, strain RPL9B, active compounds read low 0.319 | S. cerevisiae deletion strains, locus YNL128W, strain TEP1, active compounds read low 0.518 | S. cerevisiae deletion strains, locus YNL153C, strain GIM3, active compounds read low 0.701 | S. cerevisiae deletion strains, locus YNL233W, strain BNI4, active compounds read low 0.593 | S. cerevisiae deletion strains, locus YNL307C, strain MCK1, active compounds read low 0.561 | S. cerevisiae deletion strains, locus YNL322C, strain KRE1, active compounds read low 0.496 | S. cerevisiae deletion strains, locus YNR052C, strain pop2, active compounds read low 0.671 | S. cerevisiae deletion strains, locus YOL006C, strain TOP1, active compounds read low 0.405 | S. cerevisiae deletion strains, locus YOL012C, strain htz1 2.03 [resistant] | S. cerevisiae deletion strains, locus YOL147C, strain pex11, active compounds read low 0.603 | S. cerevisiae deletion strains, locus YOR061W, strain CKA2, active compounds read low 0.378 | S. cerevisiae deletion strains, locus YOR069W, strain VPS5, active compounds read low 0.731 | S. cerevisiae deletion strains, locus YOR136W, strain idh2, active compounds read low 0.748 | S. cerevisiae deletion strains, locus YOR144C, strain elg1, active compounds read low 0.586 | S. cerevisiae deletion strains, locus YOR184W, strain ser1, active compounds read low 0.333 | S. cerevisiae deletion strains, locus YOR231W, strain MKK1, active compounds read low 0.822 | S. cerevisiae deletion strains, locus YOR316C, strain cot1, active compounds read low 0.663 | S. cerevisiae deletion strains, locus YPL055C, strain LGE1, active compounds read low 0.525 | S. cerevisiae deletion strains, locus YPL241C, strain CIN2, active compounds read low 0.558 | S. cerevisiae deletion strains, locus YPL256C, strain CLN2, active compounds read low 0.786 | S. cerevisiae deletion strains, locus YPR119W, strain clb2, active compounds read low 0.804 | S. cerevisiae deletion strains, locus YPR167C, strain met16, active compounds read low 0.622 | S. cerevisiae deletion strains, strain wtn01, active compounds read low 0.305 | S. cerevisiae strains, strain wild type, active compounds read low 0.408
